Assay results: the supplement of paper PMC12669032
Unmarked numbers belong to inactive results.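 The calls were made as follows: active = AUC reduced over 20% with Padj below 0.05 in at least 2 of 3 replicates; inactive = otherwise.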

The compounds below were run on Bacteroides stercoris (assay: growth AUC relative to DMSO control (median of replicates) (fraction); higher = more growth (less inhibition), active = hit call of the paper). Details: 20 µM; 24 h.
In short: (§1)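 Gut bacterial monocultures in mGAM were treated with 20 µM compound (1% DMSO) and grown anaerobically at 37 °C in round-bottom 96-well plates from OD600 0.05. OD600 was read hourly for 24 h, with the minimum OD set to 0. Area under the growth curve was normalised to the plate median of solvent-only wells, or to row and column medians on the industrial chemical plate. Each value is the median of three biological replicates, each grown on a separate day.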

Structure (SMILES) | growth AUC
BrCCBr | 1.17
O=C(O)c1ccc(Cl)nc1 | 1.08
N#CCNC(=O)c1cnccc1C(F)(F)F | 0.966
O=C1c2ccccc2C(=O)N1SC(Cl)(Cl)Cl | 0.995
CCC(CC)Nc1c([N+](=O)[O-])cc(C)c(C)c1[N+](=O)[O-] | 0.86
COc1ccc(/C(=C/C(=O)N2CCOCC2)c2ccc(Cl)cc2)cc1OC | 1.33
CON(C)C(=O)Nc1ccc(Br)c(Cl)c1 | 0.958
COP(=S)(NC(C)C)Oc1ccc(C)cc1[N+](=O)[O-] (stereo not drawn) | 1.09
CCCCc1c(C)nc(N(C)C)[nH]c1=O | 1.03
CCCSP(=S)(OCC)Oc1ccc(Cl)cc1Cl (stereo not drawn) | 1.41
O=S1(=O)OCC2C(CO1)C1(Cl)C(Cl)=C(Cl)C2(Cl)C1(Cl)Cl (stereo not drawn) | 0.765
Oc1ccc(-c2ccccc2)cc1 | 0.815
CC(C)(C)c1ccc(CSc2cnn(C(C)(C)C)c(=O)c2Cl)cc1 | 1.07
CCOc1ccc(C(C)(C)COCc2cccc(Oc3ccccc3)c2)cc1 | 0.792
CNC(=O)Oc1cccc2c1OC(C)(C)C2=O | 1.04
CCOC(=O)N(C)C(=O)CSP(=S)(OCC)OCC | 1.01
Nc1c(Cl)cc([N+](=O)[O-])cc1Cl | 0.875
O=C1C(Cl)=C(Cl)C(=O)C(Cl)=C1Cl | 0.877
COc1cc(OC)nc(NC(=O)[N-]S(=O)(=O)c2ncccc2OCC(F)(F)F)n1.[Na+] | 0.888
Cc1cc(Cl)ccc1N=CN(C)C.Cl | 0.972

Structure (SMILES) | growth AUC
CCOCn1c(-c2ccc(Cl)cc2)c(C#N)c(Br)c1C(F)(F)F | 0.914
CCOP(=S)(OCC)Oc1cnc2ccccc2n1 | 0.934
C#CCC1=C(C)C(OC(=O)C2C(C=C(C)C)C2(C)C)CC1=O (stereo not drawn) | 1.01
CCOP(=S)(OCC)SCCS(=O)CC (stereo not drawn) | 1.02
CO/N=C(/C(=O)OC)c1ccccc1CO/N=C(\C)c1cccc(C(F)(F)F)c1 | 0.993
CCSC(=O)N1CCCCCC1 | 1
COC(C)(C)CCCC(C)C/C=C/C(C)=C/C(=O)OC(C)C (stereo not drawn) | 1.03
Clc1c(Cl)c(Cl)c(Cl)c(Cl)c1Cl | 1.08
C[C@@H]1C[C@@H]([C@H](O)CC2CC(=O)NC(=O)C2)C(=O)[C@@H](C)C1 | 1.05
CCS(=O)(=O)Cc1ccccc1OC(=O)NC | 1.1
CC1CNC(=S)N1 (stereo not drawn) | 1.09
CCNc1nc(Cl)nc(NC(C)(C)C)n1 | 0.996
COP(=O)(OC)OC(Br)C(Cl)(Cl)Br (stereo not drawn) | 0.984
O=C(NC(=O)c1ccccc1Cl)Nc1ccc(OC(F)(F)F)cc1 | 0.802
O=C(O)C(Cl)Cl | 0.994
CCCOc1nn(C(=O)[N-]S(=O)(=O)c2ccccc2C(=O)OC)c(=O)n1C.[Na+] | 1.13
Oc1ccc(Cl)cc1 | 0.981
C/C(=N\NC(=O)Nc1cc(F)cc(F)c1)c1ncccc1C(=O)[O-].[Na+] | 1.05
CCCN(CCOc1c(Cl)cc(Cl)cc1Cl)C(=O)n1ccnc1 | 1.14

What follows are compounds tested on Bacteroides thetaiotaomicron in the same assay as above. Details: 20 µM; 24 h.
In short: as §1

Structure (SMILES) | growth AUC
BrCCBr | 0.987
O=C(O)c1ccc(Cl)nc1 | 1.01
N#CCNC(=O)c1cnccc1C(F)(F)F | 0.988
O=C1c2ccccc2C(=O)N1SC(Cl)(Cl)Cl | 0.999
CCC(CC)Nc1c([N+](=O)[O-])cc(C)c(C)c1[N+](=O)[O-] | 0.96
COc1ccc(/C(=C/C(=O)N2CCOCC2)c2ccc(Cl)cc2)cc1OC | 0.978
CON(C)C(=O)Nc1ccc(Br)c(Cl)c1 | 0.998
COP(=S)(NC(C)C)Oc1ccc(C)cc1[N+](=O)[O-] (stereo not drawn) | 0.964
CCCCc1c(C)nc(N(C)C)[nH]c1=O | 0.989
CCCSP(=S)(OCC)Oc1ccc(Cl)cc1Cl (stereo not drawn) | 0.961
O=S1(=O)OCC2C(CO1)C1(Cl)C(Cl)=C(Cl)C2(Cl)C1(Cl)Cl (stereo not drawn) | 0.984
Oc1ccc(-c2ccccc2)cc1 | 0.985
CC(C)(C)c1ccc(CSc2cnn(C(C)(C)C)c(=O)c2Cl)cc1 | 0.975
CCOc1ccc(C(C)(C)COCc2cccc(Oc3ccccc3)c2)cc1 | 0.958
CNC(=O)Oc1cccc2c1OC(C)(C)C2=O | 1.02
CCOC(=O)N(C)C(=O)CSP(=S)(OCC)OCC | 0.994
Nc1c(Cl)cc([N+](=O)[O-])cc1Cl | 0.986
O=C1C(Cl)=C(Cl)C(=O)C(Cl)=C1Cl | 0.986
COc1cc(OC)nc(NC(=O)[N-]S(=O)(=O)c2ncccc2OCC(F)(F)F)n1.[Na+] | 0.77 (active)
Cc1cc(Cl)ccc1N=CN(C)C.Cl | 1.01

Structure (SMILES) | growth AUC
CCOCn1c(-c2ccc(Cl)cc2)c(C#N)c(Br)c1C(F)(F)F | 0.95
CCOP(=S)(OCC)Oc1cnc2ccccc2n1 | 0.895
C#CCC1=C(C)C(OC(=O)C2C(C=C(C)C)C2(C)C)CC1=O (stereo not drawn) | 1.01
CCOP(=S)(OCC)SCCS(=O)CC (stereo not drawn) | 1.02
CO/N=C(/C(=O)OC)c1ccccc1CO/N=C(\C)c1cccc(C(F)(F)F)c1 | 0.956
CCSC(=O)N1CCCCCC1 | 0.995
COC(C)(C)CCCC(C)C/C=C/C(C)=C/C(=O)OC(C)C (stereo not drawn) | 0.981
Clc1c(Cl)c(Cl)c(Cl)c(Cl)c1Cl | 1
C[C@@H]1C[C@@H]([C@H](O)CC2CC(=O)NC(=O)C2)C(=O)[C@@H](C)C1 | 1.04
CCS(=O)(=O)Cc1ccccc1OC(=O)NC | 0.971
CC1CNC(=S)N1 (stereo not drawn) | 1
CCNc1nc(Cl)nc(NC(C)(C)C)n1 | 0.967
COP(=O)(OC)OC(Br)C(Cl)(Cl)Br (stereo not drawn) | 0.953
O=C(NC(=O)c1ccccc1Cl)Nc1ccc(OC(F)(F)F)cc1 | 0.962
O=C(O)C(Cl)Cl | 0.999
CCCOc1nn(C(=O)[N-]S(=O)(=O)c2ccccc2C(=O)OC)c(=O)n1C.[Na+] | 0.992
Oc1ccc(Cl)cc1 | 0.997
C/C(=N\NC(=O)Nc1cc(F)cc(F)c1)c1ncccc1C(=O)[O-].[Na+] | 1.01
CCCN(CCOc1c(Cl)cc(Cl)cc1Cl)C(=O)n1ccnc1 | 0.869
